About 79,000 compounds went through this panel and 15% of them were active in at least one assay; those are over-represented in the sample as a whole. Calls of active or inactive are those of the source. No stated cut-off is given here; in the data, active means growth inhibition above about 70%; inactive means the rest.
Key:
[1] = NCI Yeast Anticancer Drug Screen. Data for the rad50 strain (AID 155);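 further: 0% = growth of vehicle-only cultures of the same strain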; conditions: S. cerevisiae rad50 strain growth inhibition; at 50.0 µM; hits give high values
Outline: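 DNA repair mutant yeast, compound exposure, growth read-out; inhibition is taken relative to vehicle.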

[2] = NCI Yeast Anticancer Drug Screen. Data for the mec2-1 strain (AID 157); conditions: S. cerevisiae mec2-1 strain, at 50.0 µM, hits give high values
Outline: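 Growth inhibition is read against vehicle-treated controls after compound exposure of the mec2-1 yeast strain, which is defective in DNA damage repair or cell cycle control.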

[3] = NCI Yeast Anticancer Drug Screen. Data for the sgs1 mgt1 strain (AID 161);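 further: 0% = growth of cultures given vehicle only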; conditions: S. cerevisiae sgs1 mgt1 strain, at 50.0 µM, hits give high values
Outline: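 Percent growth inhibition was derived by comparing compound-exposed mutant yeast with vehicle-exposed cultures. The strain carries alterations in DNA damage repair.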

[4] = NCI Yeast Anticancer Drug Screen. Data for the cln2 rad14 strain (AID 165);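 further: 0% = growth equal to vehicle treated cultures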; conditions: S. cerevisiae cln2 rad14 strain, at 50.0 µM, hits give high values
Outline: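 Growth inhibition, relative to vehicle-treated controls, is the read-out. The test organism is a yeast strain with defined genetic alterations, cln2 rad14.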

[5] = NCI Yeast Anticancer Drug Screen. Data for the bub3 strain (AID 167); conditions: S. cerevisiae bub3 mutant strain, at 50.0 µM, hits give high values
Outline: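 In this screen, a yeast mutant lacking normal mitotic checkpoint function is challenged with compound. Relative growth versus vehicle gives the inhibition value.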

[6] = NCI Yeast Anticancer Drug Screen. Data for the mlh1 rad18 strain (AID 175); conditions: S. cerevisiae mlh1 rad18 strain growth inhibition; at 50.0 µM; hits give high values
Outline: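 Cells of a genetically altered yeast strain, deficient in DNA damage repair, were treated with compound. Their growth was then compared with that of vehicle-treated cultures to give inhibition.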

Measured: growth inhibition

CCC1(O)C(=O)OCc2c1cc1n(c2=O)Cc2cc3cc(N)ccc3nc2-1 (stereo not drawn)
inactive: [4] 56.8% | [5] 56.1%
active: [1] 85% | [2] 88.5% | [3] 77.5% | [6] 72.2%

CC(=O)N(C)C(=O)Oc1cccc2ccccc12
inactive: [1] -8.35% | [2] 17.4% | [3] -10.8% | [4] -34.2% | [5] -27.1% | [6] -0.55%

Clc1cccc(Cl)c1CBr
inactive: [1] 23.1% | [2] -19.1% | [3] 19.3% | [4] 15.8% | [5] 15.3% | [6] 10.1%

CCC[P+](CCC)(CCC)CCCCCCCCCC[P+](CCC)(CCC)CCC
inactive: [1] -2.65% | [2] -13% | [3] 2.05% | [4] -21.2% | [5] -1.15% | [6] -0.5%

FC1(F)[Se]C2C3CCC(C3)C2C1(F)F (stereo not drawn)
inactive: [1] -30.9% | [2] -11.6% | [3] -3.6% | [4] -16.1% | [5] -0.15% | [6] -40.7%

COP(=S)(c1ccccc1)N(C)C(=O)Oc1cccc(C(C)C)c1 (stereo not drawn)
inactive: [1] 21.2% | [2] 30.7% | [3] 34.2% | [4] 25.8% | [5] 43.8% | [6] 45.7%

C1CN2CCOC2O1
inactive: [1] -12.4% | [2] 15.2% | [3] -9.1% | [4] 4.65% | [5] 7.45% | [6] -7.1%

CN(c1ccccc1)c1nc(=[N+]2CCCC2)ss1
inactive: [1] 11.6% | [2] -1.3% | [3] -11.8% | [4] 0.9% | [5] 7.75% | [6] 24.6%

F[C](F)(F)[Hg][c]1ccccc1
active: [1] 99.3% | [2] 99.7% | [3] 99.5% | [4] 98.8% | [5] 99.5% | [6] 99.3%

CC(=O)OC1OC(CS[As](C)C)C(OC(C)=O)C(OC(C)=O)C1OC(C)=O (stereo not drawn)
inactive: [1] 58.6% | [2] -3.05% | [3] 54.8% | [4] 28.7% | [5] 17.6% | [6] 52.5%

c1ccc(N2CCNCC2)cc1
inactive: [1] -11.3% | [2] 4.45% | [3] -27.2% | [4] -28.6% | [5] -0.8% | [6] -1.5%

C[As+](C)(C)c1ccc(Br)c([N+](=O)[O-])c1
inactive: [1] 7.6% | [2] -0.85% | [3] -6% | [4] -13.2% | [5] -1.3% | [6] 10.9%

CCCc1c(C#N)c(S)[nH]c(=S)c1C#N
inactive: [1] 33.4% | [2] 20.4% | [3] 13.6% | [4] -5.65% | [5] 4.55% | [6] 16.2%

Cc1ccccc1-n1c(/C=C\c2ccccn2)nc2ccccc2c1=O
inactive: [1] 36.7% | [2] 8.65% | [3] 33.4% | [4] 35.6% | [5] 53.6% | [6] 23.6%

COc1cc2c(ccc3c4cc(OC)c(OC)cc4c[n+](C)c23)cc1O
inactive: [1] -21.7% | [2] -17.9% | [3] -9.9% | [4] 16.4% | [5] -23.8% | [6] -65.8%

COCC(=O)CP(=O)(OC)OC
inactive: [1] -20.6% | [2] -19.6% | [3] -11.6% | [4] 18.6% | [5] -14.7% | [6] 1.35%

C[P+]1(C)CCCCC1
inactive: [1] 7.15% | [2] 12.8% | [3] 0.35% | [4] -2.7% | [5] -8.85% | [6] -17.1%

CCCCOC(=O)c1ccccc1C(=O)OCc1ccccc1
inactive: [1] -3.45% | [2] -11.7% | [3] -2.85% | [4] -43.7% | [5] 2.8% | [6] -5.25%

CN(C)P(=O)(N(C)C)N(C)C.[CH3][Sn]([CH3])([Cl])[Cl]
active: [6] 82.2%
inactive: [1] 5.75% | [2] -1.2% | [3] 52.4% | [4] 49.9% | [5] 63.8%

c1ccc(P2c3ccccc3Oc3ccccc32)cc1
inactive: [1] 36.9% | [2] 7.3% | [3] 42.2% | [4] 42.6% | [5] 32.6% | [6] 37%

CCN(CC)/C(=C\Cl)Nc1ccccn1
inactive: [1] -0.9% | [2] -4% | [3] -0.7% | [4] 3.35% | [5] 6.55% | [6] -2.45%

CCCCCCCC(=O)O.[Ni]
inactive: [1] -15.1% | [2] -0.6% | [3] -2.3% | [4] 8.45% | [5] -18.4% | [6] -18.5%

CC(Cl)CN(CC(C)Cl)c1ccc2c(c1)Cc1ccccc1-2 (stereo not drawn)
inactive: [1] -20.8% | [2] -10.1% | [3] 2.65% | [4] -46.9% | [5] 23.1% | [6] 9%

CCOP1(=O)C=C(C)C(Cl)=C(C)C1 (stereo not drawn)
inactive: [1] 26.9% | [2] 8.35% | [3] 11% | [4] -14.3% | [5] 3.05% | [6] 20.9%

[O-][Cl+3]([O-])([O-])[O-].[O]=[Ru]=[O].c1ccc(-c2ccccn2)nc1.c1ccc(-c2ccccn2)nc1
inactive: [1] 21.9% | [2] 20.9% | [3] 22.4% | [4] 14.2% | [5] 13.7% | [6] 27.4%

CCNc1ccc([N+](=O)[O-])cc1[N+](=O)[O-]
inactive: [1] 11.3% | [2] 16.9% | [3] 7.45% | [4] 4.5% | [5] -6.4% | [6] 5.9%

CN(N)/N=N/c1nc[nH]c1[N+](=O)[O-]
inactive: [1] -11.9% | [2] -24.6% | [3] -2.6% | [4] 4.85% | [5] -12.1% | [6] -3.4%

CCCCOC(N)=O
inactive: [1] -34.6% | [2] -11.6% | [3] 29.4% | [4] -19.9% | [5] 0.1% | [6] 0.3%

N#CC(OC1OC(C(=O)O)C(O)C(O)C1O)c1ccccc1 (stereo not drawn)
inactive: [1] 17.2% | [2] -14.5% | [3] -5.3% | [4] 3% | [5] 0.6% | [6] 2.25%

CCOC(=O)C(Cc1ccc(N(CCCl)CCCl)cc1)NC(=O)C(NC(C)=O)C(C)C (stereo not drawn)
inactive: [1] 36.9% | [2] 13.3% | [3] 33.2% | [4] 17.4% | [5] 29.7% | [6] 28.4%

CC(C)NCC(O)c1ccc(Cl)c(Cl)c1 (stereo not drawn)
inactive: [1] -28.6% | [2] -40% | [3] -14% | [4] 7.25% | [5] -27.2% | [6] -33.8%

CC(Nc1c([N+](=O)[O-])ccc(C(=O)NCCN(C)C)c1[N+](=O)[O-])C(=O)Nc1ccc(N(CCCl)CCCl)cc1 (stereo not drawn)
inactive: [1] -34.6% | [2] -9.75% | [3] 0.75% | [4] 7.35% | [5] -8.05% | [6] -7.75%

O=C1NC(=O)C(=C/C=C/c2ccccc2)C(=O)N1
inactive: [1] 34.2% | [2] -3.5% | [3] 18.6% | [4] 16.4% | [5] 10.5% | [6] -2.25%

CCOC(=O)c1ccccc1C(=O)OCC
inactive: [1] 6.25% | [2] -2.65% | [3] -9.6% | [4] 6.1% | [5] -0.05% | [6] 10.9%

COCC(C)OC(=O)Cc1ccccc1 (stereo not drawn)
inactive: [1] -10.9% | [2] -8.2% | [3] -8.6% | [4] -85.6% | [5] -49.1% | [6] -31.1%

COC(=O)C1C(=O)NC2(C)CC1c1ccccc1O2 (stereo not drawn)
inactive: [1] -28% | [2] -11.7% | [3] -30.8% | [4] 8% | [5] -12.5% | [6] -1.45%

c1ccc2c(C3N4CCCN3CC4)c[nH]c2c1 (stereo not drawn)
inactive: [1] -0.2% | [2] -15.7% | [3] 8.7% | [4] 9.3% | [5] -4.2% | [6] 6.05%

CCC1C2Cc3ccc(O)cc3C1(CC)CCN2C (stereo not drawn)
inactive: [1] 10.6% | [2] -35.2% | [3] -42.5% | [4] -1.65% | [5] -77.2% | [6] -13.2%

O=P(O)(O)CCc1ccccc1
inactive: [1] -3.85% | [2] 1.5% | [3] -5.2% | [4] -15.8% | [5] -2.7% | [6] 7.7%

CP(C)CC[PH+](CC[PH+](C)C)CC[PH+](C)C.[C-]#[O+].[C-]#[O+].[W]
inactive: [1] -1.25% | [2] -6.35% | [3] -13.1% | [4] 24.4% | [5] -0.45% | [6] -0.9%

C#CC(=O)[O][Sn]([c]1ccccc1)([c]1ccccc1)[c]1ccccc1
active: [1] 99% | [2] 99.1% | [3] 99.3% | [4] 99.2% | [5] 98.9% | [6] 99%

CCCCCCCCCCCCN(C)C
inactive: [1] 45.4% | [2] 28.7% | [3] 35.9% | [4] -6.2% | [5] 29.1% | [6] 37.9%

CCOP(=O)(OCC)C(=O)N(CC)CC
inactive: [1] 12.2% | [2] 21.9% | [3] 10.6% | [4] 7.15% | [5] 20.8% | [6] 1.45%
